Compounds with a hit are over-represented: about 18% of the library has one in this group of screens.
DT40 TDP1 CPT: qHTS for Inhibitors of human tyrosyl-DNA phosphodiesterase 1 (TDP1): qHTS in cells in presence of CPT | 12% of 420,000 active | chicken DT40 Tdp1-/-;hTDP1 cells + 20 nM CPT, ATP luminescence, 48 h | Potency, µM (doses to about 46.2 µM), for the others: top-dose activity change, negative = growth inhibition, hits mostly inhibitors; further: potency means the concentration at half of the fitted maximal effect; on the % scale 0 is the no-effect control and ±100 the full control effect; nearly all actives have a fitted effect of over 55% in size
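Cell growth measured by CellTiter-Glo luminescence after a minimum 48 h, 37 C compound exposure with 20 nM CPT in Tdp1-knockout DT40 cells stably expressing hTDP1, seeded 400/well; qHTS titration format.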
TDP1 block: qHTS Assay for Inhibitors of Tyrosyl-DNA Phosphodiesterase (TDP1); recombinant TDP1, AlphaScreen DNA substrate cleavage; Potency, µM (titrated, usually from 130 µM), for inactives: top-dose activity change, negative = inhibition, hits mostly inhibitors; 0.28% of 350,000 active; Tyrosyl-DNA phosphodiesterase 1 (Homo sapiens), Q9NUW8; further: potency means the concentration at half of the fitted maximal effect; on the % scale 0 is the no-effect control and ±100 the full control effect; nearly all actives have a fitted effect of over 40% in size
Target sequence (Q9NUW8 whole entry, looked up): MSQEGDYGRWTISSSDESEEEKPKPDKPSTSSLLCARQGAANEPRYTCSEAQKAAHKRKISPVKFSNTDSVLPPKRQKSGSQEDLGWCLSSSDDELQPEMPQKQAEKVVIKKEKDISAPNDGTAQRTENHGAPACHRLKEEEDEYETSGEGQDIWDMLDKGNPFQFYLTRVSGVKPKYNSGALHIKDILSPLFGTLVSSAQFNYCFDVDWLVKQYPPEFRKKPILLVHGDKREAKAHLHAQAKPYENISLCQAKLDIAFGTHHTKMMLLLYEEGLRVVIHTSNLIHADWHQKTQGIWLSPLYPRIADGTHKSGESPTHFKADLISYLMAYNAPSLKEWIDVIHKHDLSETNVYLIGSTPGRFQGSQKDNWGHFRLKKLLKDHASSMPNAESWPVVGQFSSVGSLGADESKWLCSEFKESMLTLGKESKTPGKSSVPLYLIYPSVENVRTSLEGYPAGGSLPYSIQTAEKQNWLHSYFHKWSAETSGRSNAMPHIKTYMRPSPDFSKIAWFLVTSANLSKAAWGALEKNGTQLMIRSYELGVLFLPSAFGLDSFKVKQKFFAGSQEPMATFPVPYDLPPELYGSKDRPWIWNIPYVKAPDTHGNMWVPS
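Enzyme-compound mixtures sat 15 min at room temperature, followed by a 5 min reaction with 15 nM final substrate and 10 min with AlphaScreen beads. Recombinant human Tdp1 was used at 1 nM final.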
HepG2 tox: qHTS for Inhibitors of TGF-b: Cytotox Counterscreen | 0.76% of 410,000 active | Potency, µM (doses to about 46.1 µM), for inactives: top-dose activity change, negative = cytotoxicity, hits mostly cytotoxic | HepG2 CAGA-GFP viability, ATP luminescence, 18 h; further: potency means the concentration at half of the fitted maximal effect
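CellTiter-Glo luminescence gave cytotoxicity after 18 hours at 37 degrees C. The cells were HepG2 CAGA-GFP in 1% FBS DMEM, stimulated with 500 pg/mL TGF-beta after compound addition. %Activity was normalised to no-cell wells (complete cell-killing) and DMSO (no toxicity), and curves were fitted and classified.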
TGFb SMAD3 inh: qHTS for Inhibitors of TGF-b; HepG2 CAGA-GFP TGF-b/SMAD3 reporter, GFP fluorescence, 18 h; TGF-beta stimulated, 500 pg/mL final; Potency, µM (top dose mostly 46.1 µM), for the others: at the top dose activity, negative = inhibition, most hits filed as inhibitors; 1.2% of 410,000 active; AID 588855, 2011; further: potency means the concentration at half of the fitted maximal effect; on the % scale 0 is the no-effect control and ±100 the full control effect; nearly all actives have a fitted effect of over 65% in size
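GFP signal (ex488/em500-530) from TGF-beta-stimulated HEPG2 CAGA-GFP cells, 500 pg/mL final, 18 h at 37 degrees C in DMEM plus 1% FBS, normalized to unstimulated and DMSO-stimulated controls.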
DT40 TDP1 no CPT: qHTS for Inhibitors of human tyrosyl-DNA phosphodiesterase 1 (TDP1): qHTS in cells in absence of CPT. DT40 Tdp1-/- hTDP1 cells, no CPT, ATP luminescence, 48 h. Potency, µM (top dose mostly 46.2 µM), without a hit: top-dose activity change, negative = growth inhibition, usual class: inhibitors. 15% of 420,000 active; further: potency means the concentration at half of the fitted maximal effect; on the % scale 0 is the no-effect control and ±100 the full control effect; nearly all actives have a fitted effect of over 55% in size
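Chicken DT40 Tdp1-/- cells stably complemented with human TDP1 were seeded at 400 cells/well with DMSO in place of 20 nM camptothecin. After compound pinning, cells grew at least 48 hr at 37 °C; viability read by CellTiter-Glo luminescence.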
IL-1B inflam inh: qHTS for Inhibitors of Inflammasome Signaling: IL-1-beta AlphaLISA Primary Screen; THP-1 LPS/ATP IL-1B secretion, AlphaLISA, 16 h; active compounds read low; activity change, % at 57.5 µM; 4.7% of 360,000 active; AID 743279, 2014; in the data active means activity change below about -50%; inconclusive means mostly about -30% to -49%; further: on the % scale 0 is the no-effect control and ±100 the full control effect
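THP-1 cells pretreated 1 hr with compounds (up to 57.5 uM final), then stimulated with LPS (250 ng/mL final) plus ATP (1.25 mM final); secreted IL-1B measured by AlphaLISA after 16 hr, decreased signal indicating inhibition.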
Starred values were filed as active, the others as inactive; ! = not active in a repeat; [ ] = dose if it differs, or a comment. Unless noted, the call rests on the fitted dose curve; in most records, active means well fitted curve in the direction sought with a large enough effect; inconclusive means small, poorly fitted or top-dose-only effect, or another doubt; inactive means no such curve, though single readings can be large; an effect the other way counts as inactive or inconclusive.

For CCOc1ccc(NC(=O)CN(c2ccc(C)cc2)S(=O)(=O)c2cccs2)cc1 the results were DT40 TDP1 CPT 4.6%, TDP1 block -2.3%, HepG2 tox -14.3%, TGFb SMAD3 inh 3.0% and DT40 TDP1 no CPT 22.1%.
COC(=O)[C@]12CCCCC=C1N(CCc1ccc(OC)c(OC)c1)C(=O)[C@H](CC(=O)NCc1ccc(C)o1)C2 was read as DT40 TDP1 CPT 16.4µM*, DT40 TDP1 no CPT inconclusive and IL-1B inflam inh -10.8.
COc1cc(C)ccc1S(=O)(=O)NC(=O)C1(C)CCN1C(=O)Cc1ccc(Cl)cc1Cl (centres undefined) was read as DT40 TDP1 CPT 5.1%, HepG2 tox -3.8%, TGFb SMAD3 inh 5.0%, DT40 TDP1 no CPT 0.5% and IL-1B inflam inh 14.8.
`Cc1ccc(Nc2nc(CSc3nnc(-c4cccnc4)n3-c3ccccc3C)cs2)cc1` gave DT40 TDP1 CPT 14.6µM*, TDP1 block 4.5%, HepG2 tox 12.7%, TGFb SMAD3 inh 0.0%, DT40 TDP1 no CPT 14.6µM* and IL-1B inflam inh inconclusive.
`COc1ccc(N(C(=O)c2snc(C(N)=O)c2N)C(C(=O)NCC2CCCO2)c2ccc(C)o2)cc1OC` (centres undefined) gave DT40 TDP1 CPT inconclusive, TDP1 block -19.5%, HepG2 tox -12.5%, TGFb SMAD3 inh 20.9%, DT40 TDP1 no CPT 18.4µM* and IL-1B inflam inh 5.3.
Screening Cc1nc(Nc2ccc(C(=O)O)cc2)nc(Nc2ccc(C(=O)O)cc2)c1[N+](=O)[O-] returned DT40 TDP1 CPT -6.5%, HepG2 tox 11.1%, TGFb SMAD3 inh 1.0%, DT40 TDP1 no CPT 5.9% and IL-1B inflam inh -3.0.
O=C(CN1CCCC1c1ccc2c(c1)OCCO2)NC(=O)Nc1ccccc1 (centres undefined) was read as DT40 TDP1 CPT inconclusive, TDP1 block 0.3%[56.1 µM], HepG2 tox -11.9%, TGFb SMAD3 inh -6.0%, DT40 TDP1 no CPT inconclusive and IL-1B inflam inh -15.5.
Screening CCCc1cc2c(=O)c(-c3ccccn3)coc2cc1OC returned DT40 TDP1 CPT inconclusive, HepG2 tox -35.3%, TGFb SMAD3 inh -4.6%, DT40 TDP1 no CPT 8.2µM* and IL-1B inflam inh -7.7.
`COc1cccc(NC(=S)/C(=C(\[O-])c2ccc(C)c([N+](=O)[O-])c2)[n+]2ccccc2)c1` gave DT40 TDP1 CPT -22.8%, TDP1 block 9.1%, HepG2 tox -19.8%, TGFb SMAD3 inh -9.1%, DT40 TDP1 no CPT -24.9% and IL-1B inflam inh -14.9.
Cc1ccc(NC(=O)C(C)N2CCCc3ccccc32)cc1S(=O)(=O)N1CCOCC1 (centres undefined) was read as DT40 TDP1 CPT -88.0%, HepG2 tox -11.2%, TGFb SMAD3 inh -11.0%, DT40 TDP1 no CPT 6.51µM* and IL-1B inflam inh -7.2.
Screening CCOC(=O)CNNC(=O)Nc1ccc(Cl)c(Cl)c1 returned DT40 TDP1 CPT -9.4%, TDP1 block 1.3%, HepG2 tox -0.3%, TGFb SMAD3 inh 19.7%, DT40 TDP1 no CPT -17.1% and IL-1B inflam inh -19.6.
Screening N#Cc1cccc(N=c2ssnc2Cl)c1 returned DT40 TDP1 CPT 3.26µM*, TDP1 block 5.9%, HepG2 tox 29.8%, TGFb SMAD3 inh 35.2%, DT40 TDP1 no CPT 6.51µM* and IL-1B inflam inh -8.7.
For O=C(CSc1c2c(nc3ccc(Cl)cc13)CCCC2)N1CCN(C(=O)c2ccco2)CC1 the results were DT40 TDP1 CPT 14.6µM*, HepG2 tox -83.9%, TGFb SMAD3 inh inconclusive, DT40 TDP1 no CPT 20.6µM* and IL-1B inflam inh -79.0*.
`O=C(/C=C/c1ccc(Br)cc1)NC(=S)NNC(=O)c1ccco1` gave DT40 TDP1 CPT inconclusive, TDP1 block 11.2%, HepG2 tox 0.5%, TGFb SMAD3 inh -6.7%, DT40 TDP1 no CPT 18.4µM* and IL-1B inflam inh 38.8.
Screening Cn1c(=O)c2c(SCC(=O)N3CCOCC3)nc(-c3ccccc3Cl)nc2n(C)c1=O returned DT40 TDP1 CPT inconclusive, TDP1 block 0.3%, HepG2 tox 5.3%, TGFb SMAD3 inh -2.9%, DT40 TDP1 no CPT inconclusive and IL-1B inflam inh -9.5.
CCc1cc(=O)oc2c(C)c3c(cc12)CN(CCc1ccccc1)CO3 was read as DT40 TDP1 CPT inconclusive, TDP1 block 6.1%, HepG2 tox -13.9%, TGFb SMAD3 inh 1.7% and DT40 TDP1 no CPT inconclusive.
`O=C(NC(Cc1ccccc1)c1nc2ccccc2[nH]1)c1ccc(Cl)c([N+](=O)[O-])c1` (centres undefined) gave DT40 TDP1 CPT 10.3µM*, TDP1 block 2.7%, HepG2 tox -3.4%, TGFb SMAD3 inh inconclusive, DT40 TDP1 no CPT 23.1µM* and IL-1B inflam inh -164.8*.
Screening C=CCn1c(C)cc(C(=O)COC(=O)c2ccc(N)c([N+](=O)[O-])c2)c1C returned DT40 TDP1 CPT 18.4µM*, TDP1 block 2.7%, HepG2 tox -0.7%, TGFb SMAD3 inh -9.4%, DT40 TDP1 no CPT 16.4µM* and IL-1B inflam inh -7.0.
`Cc1ccc(S(=O)(=O)N2CCN(C(=O)C3CCN(C(=O)c4ccc(F)cc4)CC3)CC2)c(C)c1` gave DT40 TDP1 CPT inconclusive, TDP1 block 1.7%, HepG2 tox -15.1%, TGFb SMAD3 inh -19.7%, DT40 TDP1 no CPT 10.3µM* and IL-1B inflam inh -7.4.
`CCOC(=O)/C=C1\CC(C(=O)OCC)Oc2c(OC)cccc21` (centres undefined) gave DT40 TDP1 CPT inconclusive, TDP1 block 0.1%[56.1 µM], HepG2 tox -27.4%, TGFb SMAD3 inh inconclusive, DT40 TDP1 no CPT 23.1µM*! and IL-1B inflam inh 14.4.
COc1ccc(CC(=O)N[C@@H]2c3ccccc3CC[C@@H]2OCc2ccccc2)cc1 was read as DT40 TDP1 CPT -19.3%, TDP1 block -0.5%[56.1 µM], HepG2 tox -26.4%, TGFb SMAD3 inh inconclusive, DT40 TDP1 no CPT -21.4% and IL-1B inflam inh -2.8.
For COc1ccccc1Oc1coc2cc(OCC(N)=O)ccc2c1=O the results were DT40 TDP1 CPT -1.3%, HepG2 tox 2.7%, TGFb SMAD3 inh -2.7%, DT40 TDP1 no CPT 2.8% and IL-1B inflam inh 1.4.
For CC(C)Oc1ccc(C(=O)NCC(=O)N2CCN(S(=O)(=O)/C=C/c3ccccc3)CC2)cc1 the results were DT40 TDP1 CPT inconclusive, TDP1 block 0.3%, HepG2 tox -1.4%, TGFb SMAD3 inh -16.7%, DT40 TDP1 no CPT inconclusive and IL-1B inflam inh -13.9.
Screening CC(CNC(=O)c1cc2cc(S(=O)(=O)N3CCCCC3)ccc2n1C)c1ccccc1 (centres undefined) returned DT40 TDP1 CPT 3.26µM*, TDP1 block 2.7%, HepG2 tox -10.3%, TGFb SMAD3 inh inconclusive and DT40 TDP1 no CPT 11.6µM*.

Assay outcomes deposited in PubChem BioAssay by National Center for Advancing Translational Sciences (NCATS).
